Measurements as given in ChEMBL document CHEMBL3988442, “University of Dundee, Small-Polar-MMV Screening Library” (2021).

Key:
[1] = target: T1, Aspartate--tRNA(Asp/Asn) ligase (Mycobacterium tuberculosis (strain ATCC 25618 / H37Rv)) (UniProt P9WFW3); test: Assay for Asp RNA synthetase-1 from Mycobacterium tuberculosis; assay type: functional; parameters: scale not given: direction of the effect not stated beside the values; conditions: 30 µM; also: in the data most compounds retested in dose-response had high values
T1 sequence (whole entry): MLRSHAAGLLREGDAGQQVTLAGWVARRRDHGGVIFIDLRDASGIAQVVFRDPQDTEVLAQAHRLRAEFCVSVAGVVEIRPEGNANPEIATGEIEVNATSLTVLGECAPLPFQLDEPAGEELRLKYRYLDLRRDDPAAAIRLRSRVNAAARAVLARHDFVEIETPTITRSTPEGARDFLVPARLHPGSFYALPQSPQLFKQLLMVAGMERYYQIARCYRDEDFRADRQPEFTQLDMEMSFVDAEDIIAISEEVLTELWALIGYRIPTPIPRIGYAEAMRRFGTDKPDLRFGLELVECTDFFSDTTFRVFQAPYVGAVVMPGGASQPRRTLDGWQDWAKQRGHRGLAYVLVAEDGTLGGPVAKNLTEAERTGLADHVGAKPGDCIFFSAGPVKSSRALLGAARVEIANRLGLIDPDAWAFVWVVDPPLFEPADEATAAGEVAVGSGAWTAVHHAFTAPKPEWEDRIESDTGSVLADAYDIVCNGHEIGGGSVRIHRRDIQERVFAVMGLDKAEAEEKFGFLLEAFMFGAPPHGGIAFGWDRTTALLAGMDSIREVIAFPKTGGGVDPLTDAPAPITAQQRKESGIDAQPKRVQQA

[2] = target: Shiga toxin 2 (Escherichia coli O157:H7) (UniProt P09385+P09386); test: E. coli 0.157:H7 Shiga Toxin SOP - stx2 screening assay; assay type: functional; parameters: scale not given: direction of the effect not stated beside the values; conditions: 30 µM

Structure (SMILES) | Percent Effect [1] | Percent Effect [2]
CCc1nnc2n1CCN(Cc1csc(-c3ccc(C)o3)n1)C2 | 0.544% | -33.1%
COC1COC2(CCN(Cc3ccccc3Cl)CC2)C1 (centres undefined) | 3.77% | -11.8%
CS(=O)(=O)NCC1CCCN(C(=O)Nc2ccccc2Cl)C1 (centres undefined) | -5.99% | 10.6%
COc1cnc(N2CCC(Oc3ccccc3OC)(C(=O)O)CC2)nc1 | -1.16% | -0.671%
Cc1cnn(C2CN(CC(=O)NCc3ccccn3)C2)c1 | 5% | 21.1%
CCn1cnnc1CNC(=O)CCC(=O)c1ccc2c(c1)OCCO2 | 4.55% | 13.7%
O=C1CCC2(CCCN(CCc3ccccc3)C2)N1Cc1cccnc1 (centres undefined) | 4.25% | -5.68%
O=S1(=O)COCCN1Cc1ccc(Cl)c(F)c1 | 2.49% | -5.38%
Cc1cc(C)nc(NC(=O)C(C)Oc2ccc3c(c2)OCO3)n1 (centres undefined) | 12.6% | -50%
O=C1CC2(CCN(Cc3ccoc3)C2)CN1c1ccc2c(c1)OCO2 (centres undefined) | 5.29% | -93.1%
COc1ccc2c(c1)OCC(CNC(=O)c1ccc(=O)n(C)c1)C2 (centres undefined) | -0.474% | 0.424%
O=C(c1ccncc1)N1CCCC2(COCCN(c3ccccc3)C2)C1 (centres undefined) | 2.82% | -1.46%
O=C(Cc1ccc2c(c1)OCCO2)NCCc1nnc2n1CCC2 | 6.11% | 15.8%
Cc1cc(C2CCCN2Cc2cc(=O)n(C)c(=O)n2C)on1 (centres undefined) | 0.485% | 14.1%
Cc1nn(C)c(N(C)C)c1CNCc1ccccc1CN(C)C | -4.76% | -24.6%
Cc1noc(C)c1-c1cncc(C2CCCN2Cc2ccncc2)n1 (centres undefined) | 1.92% | -6.19%
NC(=O)c1cc(C2CCCN(CCCOc3ccccc3)C2)n[nH]1 (centres undefined) | -1.57% | -26%
